# High-throughput results from PubChem.
# HT1080-NT tox – kills 2HG-producing HT-1080-NT fibrosarcoma cells; HT-1080-NT fibrosarcoma viability, CellTiter-Glo ATP luminescence, 48 h; Potency, µM (highest dose often 46.1 µM), inactives show at the highest dose activity, negative = less viability, actives largely listed as cytotoxic; 360,000 tested, 1.6% active;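 note: NT is the 2HG producing partner of a matched IDH1 knockdown line; potency is the fitted concentration of half-maximal effect; 0% = DMSO-treated cells and -100% = media-only wells without cells; nearly all actives have a fitted effect of over 55% in size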
#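 Toxicity toward the 2HG-producing NT line was scored as %Activity, normalised to DMSO and no-cell wells, from CellTiter-Glo luminescence after 48 hours' treatment.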
# TDP1 cell noCPT – qHTS for Inhibitors of human tyrosyl-DNA phosphodiesterase 1 (TDP1): qHTS in cells in absence of CPT. Potency, µM (doses to about 46.2 µM), for the others: at the top dose activity change, negative = growth inhibition, most hits filed as inhibitors. 420,000 tested, 15% active. AID 686978, 2013. DT40 Tdp1-/- hTDP1 cells, no CPT, ATP luminescence, 48 h; note: potency is the fitted concentration of half-maximal effect; nearly all actives have a fitted effect of over 55% in size
#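 Chicken DT40 Tdp1-/- cells stably complemented with human TDP1 were seeded at 400 cells/well with DMSO in place of 20 nM camptothecin. After compound pinning, cells grew at least 48 hr at 37 °C; viability read by CellTiter-Glo luminescence.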
# IL1B secr inh – inflammasome signaling inhibition, IL-1 beta readout; THP-1 LPS/ATP IL-1B secretion, AlphaLISA, 16 h; hits give low values; activity change, % at 57.5 µM; 360,000 tested, 4.7% active; in the data active = activity change below about -50%; inconclusive = mostly about -30% to -49%
#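 THP-1 cells pretreated 1 hr with compounds (up to 57.5 uM final), then stimulated with LPS (250 ng/mL final) plus ATP (1.25 mM final); secreted IL-1B measured by AlphaLISA after 16 hr, decreased signal indicating inhibition.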
# TDP1 cell CPT – DT40-hTDP1 cell growth loss with CPT; chicken DT40 Tdp1-/-;hTDP1 cells + 20 nM CPT, ATP luminescence, 48 h; Potency, µM (titrated, usually from 46.2 µM), without a hit: top-dose activity change, negative = growth inhibition, hits mostly inhibitors; 420,000 tested, 12% active; note: potency is the fitted concentration of half-maximal effect; nearly all actives have a fitted effect of over 55% in size
#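 Cell growth measured by CellTiter-Glo luminescence after a minimum 48 h, 37 C compound exposure with 20 nM CPT in Tdp1-knockout DT40 cells stably expressing hTDP1, seeded 400/well; qHTS titration format.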
# HT1080 IDH1KD tx – toxicity to HT-1080 IDH1 knockdown cells (counter line); HT-1080 IDH1 knockdown viability, ATP luminescence, 48 h; Potency, µM (highest dose often 46.1 µM), for the others: at the highest dose activity, negative = toxicity, actives largely listed as cytotoxic; 360,000 tested, 2% active; AID 686971;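 note: potency is the fitted concentration of half-maximal effect; 0% = DMSO wells and -100% = cell-free medium wells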
#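 Knockdown cells (IDH1KD HT-1080) received compounds 2 h after plating at 750 cells/well and were kept 48 h at 37 °C in 5% FBS RPMI. A CellTiter-Glo luminescence read gave % activity for curve fitting.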
# Numbers without * were called inactive; ? = inconclusive; . = not tested or not shown. Sampled rows, rich in hits. Any-hit rate of the full collection: about 19%. Unless noted, calls come from the whole dose curve; as a rule, active = well fitted curve in the direction sought with a large enough effect; inconclusive = small, poorly fitted or top-dose-only effect, or another doubt; inactive = no such curve, though single readings can be large; an effect the other way counts as inactive or inconclusive. Unless noted, % is set by controls: 0 for no effect and ±100 for the full control effect.
SMILES,HT1080-NT tox,TDP1 cell noCPT,IL1B secr inh,TDP1 cell CPT,HT1080 IDH1KD tx
Cc1ccc(C)c(CSC2=NN3CCCC(=O)N=C3S2)c1,-4%,16µM*,16,?,-8%
CC(NC(=O)C(Cc1ccccc1)=NO)c1ccccc1 (centres undefined),0%,23µM*,-5,21µM*,0%
CCCCC[C@H](C)N1C[C@H](COCc2ccccc2)Oc2cc(N3CCC[C@H]3C(N)=O)ccc2S1(=O)=O,?,?,-28,?,?
Cc1occc1-c1nnc(SCC(=O)NC2CCC(C)CC2)o1 (centres undefined),1%,?,-11,-20%,9%
COC(CNC(=O)c1cn(C)c2ccc(S(=O)(=O)N(C)C3CCCCC3)cc2c1=O)OC,?,?,-18,-25%,-29%
O=C(c1cc(-c2ccccc2)nc2ccccc12)N1CCN(c2ccccc2O)CC1,-12%,18µM*,-7,16µM*,?
CCN(Cc1ccccc1)S(=O)(=O)c1ccc(-c2coc(C)n2)cc1,.,23µM*,.,13µM*,.
CCCSc1cc(NCCOC(C)=O)c([N+](=O)[O-])c2nonc12,-8%,?,14,-1%,-4%
Clc1cccc(-n2ncc3c(N4CCCCCC4)ncnc32)c1,.,-14%,.,-22%,.
COc1ccc(NCc2nc3ccccc3n2CCOc2ccccc2)cc1,-6%,?,-114*,?,0%
CC1(C)S[C@@H]2[C@H](NC(=O)[C@H](N)c3ccccc3)C(=O)N2[C@H]1C(=O)OC1OC(=O)c2ccccc21 (some centres undefined),3%,8.2µM*,-56*,12µM*,-4%
S=C(c1ccc(-c2cccc(Cl)c2)o1)N1CCCCC1,-10%,?,18,-4%,-14%
Cc1cc(C)cc(C(O)c2ncc(-c3ccc4ccccc4c3)[nH]2)c1 (centres undefined),-9%,?,14,23µM*,?
COc1cc2ccc(C(C)=NNC(N)=S)cc2cc1OC,-5%,15µM*,-25,?,-1%
CCN1CCN(C(=O)/C=C/c2ccc(C)cc2)CC1,0%,16%,-3,-8%,0%
CC(=O)Oc1c(-c2ccco2)oc2ccccc2c1=O,?,-30%,-82*,-18%,?
COc1cccc(N2CCN(S(=O)(=O)c3ccc(-c4coc(C)n4)cc3)CC2)c1,?,21µM*,6,?,-1%
Clc1ccccc1-c1csc(Nc2cccnc2)n1,4%,-9%,-60*,4%,?
CSCCC(NS(=O)(=O)c1ccc2c(c1)oc(=O)n2C)C(=O)NCc1ccc(Cl)cc1 (centres undefined),.,-6%,.,-10%,.
COc1cc(C(=O)ON=C2C3CC4CC(C3)CC2C4)cc(OC)c1OC,-16%,-17%,0,?,-8%
CN(C(=O)CC1C(=O)NCCN1Cc1cccc(C(F)(F)F)c1)C1CCOCC1 (centres undefined),9%,11%,0,-5%,12%
COc1cc2c(NC3CCN(C)CC3)nc(N3CCCN(C)CC3)nc2cc1OCCCC(C)C,.,1.1µM*,.,1.1µM*,.
COc1ccc([C@@H]2[C@@H](C)N(c3ccccc3)c3ccccc3C(=O)N2Cc2ccccc2)cc1,?,16µM*,-9,?,?
COc1ccc(-c2ccc(CO)o2)cc1N,-8%,?,24,?,0%
Clc1cccc(CNCCNCc2cccc(Cl)c2)c1,-26%,?,-53*,-22%,-18%
SMILES,HT1080-NT tox,TDP1 cell noCPT,IL1B secr inh,TDP1 cell CPT,HT1080 IDH1KD tx
Cc1c(NC(=O)c2cc(-n3cnnc3)ccc2Cl)cccc1-c1nc2ccccc2s1,-17%,?,43,-25%,?
O=C(c1cc(COc2cccc(C(F)(F)F)c2)on1)N1CCCC1,0%,?,?,?,-11%
Cn1cc(-c2ccc(C(=O)Nc3cccc(Oc4ccccc4)c3)c3occc23)cn1,1%,?,10,0%,-26%
CCCCCCn1nc(C(=O)Nc2nc3c(s2)CCCC3)c2ccccc2c1=O,6%,?,20,15µM*,11%
CCCc1nc2ccc(C)cn2c1Cc1cccc(F)c1,-18%,?,23,?,?
NC(=O)c1ccc[n+](CC(=O)c2ccc(F)cc2)c1,13%,-4%,-4,14%,19%
COc1coc(C(O)C[N+](=O)[O-])cc1=O (centres undefined),-2%,?,26,29µM*,1%
CC(=O)NC(c1ccccc1)c1nc(-c2cccc(CO)c2)cs1 (centres undefined),-2%,-10%,23,-19%,?
C[C@H](CO)N1C[C@H](C)[C@@H](CN(C)S(=O)(=O)c2ccc(F)cc2)Oc2ccc(NC(=O)Nc3ccccc3)cc2C1=O,0%,15µM*,0,?,-10%
N#Cc1c(NC(=S)NC(=O)C2CCCC2)sc2c1CCCCC2,-11%,?,-54*,?,-20%
COc1ccccc1CNC(=O)c1ccc2c(c1)N(Cc1cc(C)ccc1C)C(=O)c1ccccc1S2,.,9.2µM*,.,9.2µM*,.
COC(=O)c1oc(-c2ccc(Cl)cc2)nc1C,11%,-23%,0,15%,0%
COC(=O)[C@]12CCCCC=C1N(Cc1ccc(Cl)cc1Cl)C(=O)[C@H](CC(=O)N1CCOCC1)C2,-15%,?,-17,?,-7%
OC[C@H]1O[C@H](OC[C@H]2OC(O)[C@H](O)[C@@H](O)[C@@H]2O)[C@H](O)[C@@H](O)[C@@H]1O (some centres undefined),27%,-1%,3,-16%,6%
Cn1cc(/C=C/c2cc[n+](C)cc2)c2cc(F)ccc21,?,0.58µM*,-4,0.52µM*,?
CCCOc1ccc(F)cc1-c1cc(C(=O)Nc2ccc(OC)cc2C)[nH]n1,6%,?,-26,?,-11%
